Experimental data reported in article PMC4336329 (PLoS ONE, 2015).
Hit rate of the full screen: of about 310,000 compounds, about 14,000 (4.5%) showed an effect of 50% or more. Effects have a minus sign here. Many of the other results were omitted from the sample, so strong results are more common in it than they were.
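Also: peak tail current of the secondary pulse compared with the same well before compound.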

What follows are molecules tested against human ether-à-go-go-related gene (hERG) potassium channel (human, UniProt Q12809) (assay: primary screen, population patch clamp on CHO cells stably expressing hERG; higher = less effect of the substance).
human ether-à-go-go-related gene (hERG) potassium channel, sequence (Q12809 whole entry, looked up): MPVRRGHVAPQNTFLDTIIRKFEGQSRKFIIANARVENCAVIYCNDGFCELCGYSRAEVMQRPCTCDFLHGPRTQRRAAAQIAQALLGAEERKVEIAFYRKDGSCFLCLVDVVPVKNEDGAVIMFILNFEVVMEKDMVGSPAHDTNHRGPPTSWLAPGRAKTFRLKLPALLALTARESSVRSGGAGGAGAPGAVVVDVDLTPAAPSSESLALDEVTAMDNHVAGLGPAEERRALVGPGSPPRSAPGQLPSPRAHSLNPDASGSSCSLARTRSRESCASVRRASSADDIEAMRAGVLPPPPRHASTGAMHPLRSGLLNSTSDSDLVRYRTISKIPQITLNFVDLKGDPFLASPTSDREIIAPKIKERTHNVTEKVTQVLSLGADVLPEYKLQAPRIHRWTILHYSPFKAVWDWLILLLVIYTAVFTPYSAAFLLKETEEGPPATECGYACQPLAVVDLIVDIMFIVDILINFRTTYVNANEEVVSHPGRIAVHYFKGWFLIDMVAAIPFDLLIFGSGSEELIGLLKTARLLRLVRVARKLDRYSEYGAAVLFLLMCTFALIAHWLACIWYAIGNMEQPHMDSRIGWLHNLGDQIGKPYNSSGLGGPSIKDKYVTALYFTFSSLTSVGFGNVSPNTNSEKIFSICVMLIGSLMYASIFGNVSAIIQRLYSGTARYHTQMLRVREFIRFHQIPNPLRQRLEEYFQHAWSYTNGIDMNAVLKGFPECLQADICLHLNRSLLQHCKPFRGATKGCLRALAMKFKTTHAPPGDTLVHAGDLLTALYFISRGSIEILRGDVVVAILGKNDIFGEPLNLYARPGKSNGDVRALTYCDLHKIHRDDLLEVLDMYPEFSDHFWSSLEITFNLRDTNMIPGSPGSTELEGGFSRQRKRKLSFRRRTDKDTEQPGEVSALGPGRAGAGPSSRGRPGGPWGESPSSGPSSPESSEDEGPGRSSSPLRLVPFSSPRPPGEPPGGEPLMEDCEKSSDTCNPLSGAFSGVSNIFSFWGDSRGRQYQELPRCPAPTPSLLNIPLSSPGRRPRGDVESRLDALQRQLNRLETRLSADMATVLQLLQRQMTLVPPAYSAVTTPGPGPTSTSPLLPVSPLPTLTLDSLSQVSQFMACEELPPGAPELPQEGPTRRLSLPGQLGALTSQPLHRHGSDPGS
Cc1ccc(N2C(=O)CC(Nc3ccc(Cl)c(S(=O)(=O)N(C)C)c3)C2=O)c(C)c1 (stereo not shown) was tested, and the “hERG current change (%, negative = inhibition) at 10uM” value was -4.31%.
For COc1ccc(CCNC(=O)C2CCCN(Cc3nc(-c4cccc(Cl)c4)oc3C)C2)cc1OC (stereo not shown), the “hERG current change (%, negative = inhibition) at 10uM” value was -84.1%.
For COC(=O)c1cc(-c2ccc(NC(C)=O)cc2)nc2ccccc12, the “hERG current change (%, negative = inhibition) at 10uM” value was 6.01%.
O=C(/C=C/c1cccs1)NC(=S)Nc1ccc(C(=O)O)cc1 was tested, and the “hERG current change (%, negative = inhibition) at 10uM” value was 6.78%.
CC1=CC2=NC(=O)CC(C)(C(=O)N(CC(=O)NC3CCCC3)c3cc(C)cc(C)c3)N2C=C1 (stereo not shown) was tested, and the “hERG current change (%, negative = inhibition) at 10uM” value was 17.9%.
CCOC(=O)c1ccccc1NC(=O)c1ccccc1NS(C)(=O)=O was tested, and the “hERG current change (%, negative = inhibition) at 10uM” value was -0.0503%.
COc1ccc(N2CCN(C(=O)c3ccc4c(c3)CCN4S(=O)(=O)c3ccccc3)CC2)cc1 was tested, and the “hERG current change (%, negative = inhibition) at 10uM” value was -23.2%.
Cc1ccccc1-c1nc(CS(=O)CC(=O)NCCN2CCOCC2)c(C)o1 (stereo not shown) was tested, and the “hERG current change (%, negative = inhibition) at 10uM” value was 3.48%.
For CCOC(=O)c1sc(NC(=O)CSc2nnc(-c3ccc(OC)cc3)n2CCOC)nc1C, the “hERG current change (%, negative = inhibition) at 10uM” value was -27.3%.
With Cc1c(C)c(C)c(CN2CCSCC2)c(C)c1C the “hERG current change (%, negative = inhibition) at 10uM” value was 18.4%.
In the case of CCOc1ccc(/C=N/NC(=O)CN2CCCCCCC2)cc1, the “hERG current change (%, negative = inhibition) at 10uM” value is reported as -63%.
CCN1CCN(Cc2nc3ccc([N+](=O)[O-])cc3c(=O)n2-c2ccccc2F)CC1 was tested, and the “hERG current change (%, negative = inhibition) at 10uM” value was 17.9%.
COc1cccc(NC(=S)N(CCCN2CCOCC2)C(C)c2cc3ccccc3o2)c1 (stereo not shown) was tested, and the “hERG current change (%, negative = inhibition) at 10uM” value was -44%.
COc1ccc(-c2nc(CN3CCC(C(=O)N4CCOCC4)CC3)c(C)o2)cc1OC was tested, and the “hERG current change (%, negative = inhibition) at 10uM” value was -6.54%.
In the case of Cc1ccc(Cl)c(OCCN2CCc3ccccc3C2)c1.Cl, the “hERG current change (%, negative = inhibition) at 10uM” value is reported as -9.17%.
In the case of CCCOC(=O)c1ccc(-[n+]2c(-c3ccccc3)cc(-c3ccccc3)cc2-c2ccccc2)cc1.[O-][Cl+3]([O-])([O-])[O-], the “hERG current change (%, negative = inhibition) at 10uM” value is reported as -77.2%.
For O=C1COc2ccc(C(=O)CSc3ccccc3C(=O)O)cc2N1, the “hERG current change (%, negative = inhibition) at 10uM” value was 12.1%.
In the case of Brc1ccc(OCCN2CCOCC2)cc1, the “hERG current change (%, negative = inhibition) at 10uM” value is reported as 4.54%.
With Nc1cccc(-c2cc3ccccc3oc2=O)c1 the “hERG current change (%, negative = inhibition) at 10uM” value was 6.38%.
In the case of Cc1cc(C(=O)NNC(=O)CCCOc2ccccc2)c(C)o1, the “hERG current change (%, negative = inhibition) at 10uM” value is reported as 0.675%.
In the case of COC(=O)c1ccc(NC(=O)CCc2nnc3ccc(NCc4ccco4)nn23)cc1, the “hERG current change (%, negative = inhibition) at 10uM” value is reported as 18.4%.
CCN1C(=O)c2ccc(C(=O)Nc3ncc(C)s3)cc2C1=O was tested, and the “hERG current change (%, negative = inhibition) at 10uM” value was 6.29%.
With O=C(O)C(=O)O.O=C(c1cccs1)N1CCN(C2CCCCC2)CC1 the “hERG current change (%, negative = inhibition) at 10uM” value was -32.4%.
In the case of COc1cc(NC(=O)CN2C(=O)NC(c3ccccc3)(c3ccccc3)C2=O)cc(OC)c1, the “hERG current change (%, negative = inhibition) at 10uM” value is reported as 5.79%.
In the case of CC1CCN(CCC(=O)N/N=C/c2ccc([N+](=O)[O-])cc2)CC1, the “hERG current change (%, negative = inhibition) at 10uM” value is reported as -70%.
In the case of COc1cnc(-c2ccccc2)nc1Oc1ccccc1C, the “hERG current change (%, negative = inhibition) at 10uM” value is reported as -4.2%.
For O=C(Nc1cccc(C(=O)O)c1)/C(=C\c1ccco1)NC(=O)c1ccc(Br)o1, the “hERG current change (%, negative = inhibition) at 10uM” value was -28.1%.
For C=CCN(CC=C)Cc1c(O)ccc2c1oc(=O)c1ccccc12, the “hERG current change (%, negative = inhibition) at 10uM” value was -71.6%.
Cc1ccc(NC(=O)CCNC(=O)c2ccc([N+](=O)[O-])cc2)cc1C was tested, and the “hERG current change (%, negative = inhibition) at 10uM” value was -0.694%.
CCCCc1cc(=O)oc2c(C)c(OCC(=O)N3CCC(C(=O)O)(c4ccccc4)CC3)ccc12 was tested, and the “hERG current change (%, negative = inhibition) at 10uM” value was 6.82%.
For COc1ccc(-n2nnc3c(SCC(=O)Nc4ccc5c(c4)OCCO5)ncnc32)cc1, the “hERG current change (%, negative = inhibition) at 10uM” value was 0.643%.
In the case of COCCn1c(CN2CCN(c3cccc(Cl)c3)CC2)nc2c1c(=O)n(C)c(=O)n2C, the “hERG current change (%, negative = inhibition) at 10uM” value is reported as -53.9%.
In the case of CCN(CC)S(=O)(=O)c1cccc(-c2n[nH]c(=S)n2CC(C)C)c1, the “hERG current change (%, negative = inhibition) at 10uM” value is reported as 6.22%.
In the case of COc1ccc(C(=O)N/N=C/c2ccc(OC)c(COc3ccc(F)cc3F)c2)cc1, the “hERG current change (%, negative = inhibition) at 10uM” value is reported as 3.74%.
For Cc1ccccc1C(=O)Nc1nnc(-c2cccnc2)o1, the “hERG current change (%, negative = inhibition) at 10uM” value was 18.4%.
In the case of Cc1ccc(NC(=O)CN2CCOCC2)cc1, the “hERG current change (%, negative = inhibition) at 10uM” value is reported as 14.1%.
COc1ccc([N+](=O)[O-])cc1NC(=O)C(C)OC(=O)c1ccccn1 (stereo not shown) was tested, and the “hERG current change (%, negative = inhibition) at 10uM” value was -7.61%.
For COc1ccc2nc(NC(=O)C3COc4ccccc4O3)sc2c1 (stereo not shown), the “hERG current change (%, negative = inhibition) at 10uM” value was 0.282%.
For CCOc1ccc(NC(=O)N(CCC(C)C)C2CCN(C(C)=O)CC2)cc1, the “hERG current change (%, negative = inhibition) at 10uM” value was -9.87%.
In the case of O=C(Nc1ccc(N2CCCCCC2)cc1)c1ccc[nH]1, the “hERG current change (%, negative = inhibition) at 10uM” value is reported as -15.6%.
Cc1cccc(C)c1OCC(=O)Nc1cccc(S(=O)(=O)N2CCCC2)c1 was tested, and the “hERG current change (%, negative = inhibition) at 10uM” value was 3.77%.
With Cc1cccn2c(=O)c3cc(C(=O)NCC4CCCO4)c(=N)n(Cc4ccc(F)cc4)c3nc12 (stereo not shown) the “hERG current change (%, negative = inhibition) at 10uM” value was -75.7%.
With CCOC(=O)c1cc(-c2cccs2)nc2c1c(C)nn2-c1ccccn1 the “hERG current change (%, negative = inhibition) at 10uM” value was 17.2%.
In the case of O=C(CSCc1ccc([N+](=O)[O-])cc1)NC1CCCCCC1, the “hERG current change (%, negative = inhibition) at 10uM” value is reported as -50.8%.
COC(=O)Nc1ccc(S(=O)(=O)N2CCC(Cc3ccccc3)CC2)cc1 was tested, and the “hERG current change (%, negative = inhibition) at 10uM” value was 1.4%.
CCOc1ccc(N=Cc2c(O)c3ccccc3oc2=O)cc1 was tested, and the “hERG current change (%, negative = inhibition) at 10uM” value was 3.29%.
In the case of O=C(NCCc1cccc(C(F)(F)F)c1)C1CCC(=O)N(Cc2ccc(Cl)cc2)C1 (stereo not shown), the “hERG current change (%, negative = inhibition) at 10uM” value is reported as -59%.
COCCNCCCOc1ccc(Cl)cc1Br.O=C(O)C(=O)O was tested, and the “hERG current change (%, negative = inhibition) at 10uM” value was -42%.
With C/C(=C1/SC(N2CCOCC2)=NC1=O)c1ccc(Br)cc1 the “hERG current change (%, negative = inhibition) at 10uM” value was 14.8%.
In the case of COc1ccc(-c2cc(C)no2)cc1S(=O)(=O)NCCCN1CCCCCC1, the “hERG current change (%, negative = inhibition) at 10uM” value is reported as -17.4%.
Cc1noc(NS(=O)(=O)c2ccc(NC(=O)CSc3nc4ccccc4s3)cc2)c1C was tested, and the “hERG current change (%, negative = inhibition) at 10uM” value was -2.99%.
In the case of COc1ccccc1N(CC(=O)NC(C)(C)C)C(=O)CCC(=O)Nc1nccs1, the “hERG current change (%, negative = inhibition) at 10uM” value is reported as -36.5%.
O=C(c1cccn2c(=O)c3cc(Cl)ccc3nc12)N1CCOCC1 was tested, and the “hERG current change (%, negative = inhibition) at 10uM” value was -52.9%.
In the case of Cc1nc(CNC(=O)CC2C(=O)NCCN2Cc2ccc(F)cc2)cs1 (stereo not shown), the “hERG current change (%, negative = inhibition) at 10uM” value is reported as 11.9%.
For COc1ccc(CNC(=O)c2cccc3c2C(=O)N(CC2CCCO2)C3)cc1 (stereo not shown), the “hERG current change (%, negative = inhibition) at 10uM” value was -34.5%.
In the case of CCC(Sc1nc2cc3c(cc2c(=O)n1Cc1ccco1)OCO3)C(=O)NCCOC (stereo not shown), the “hERG current change (%, negative = inhibition) at 10uM” value is reported as -63.6%.
In the case of CC(C)c1nnc(NC(=O)CCS(=O)(=O)c2ccccc2)s1, the “hERG current change (%, negative = inhibition) at 10uM” value is reported as 19.5%.
In the case of COc1ccc(C2c3ccc4ccccc4c3Oc3ncn(CCN4CCOCC4)c(=N)c32)cc1 (stereo not shown), the “hERG current change (%, negative = inhibition) at 10uM” value is reported as -74.1%.
